Rows were chosen to be rich in hits. Some 0.86% of all compounds tested hit in one or more screens of this group.
CDC25B-CDK2 inh – human CDC25B-CDK2/CyclinA binding inhibition | P30305+P24941 | HTRF CDC25B-CDK2/CyclinA binding, anti-His/anti-Flag; hits give high values | z-score (concentration not given with the values) | 94,000 tested, 0.72% active | AID 1259370; in the data active = z-score above about 3.2
TAR Tat displ – HIV-1 TAR-Tat binding disruption; 100,000 tested, 0.6% active; HIV-1 TAR RNA, Tat peptide displacement FRET; hits give high values; z-score (test concentration not listed); active = z-score of 3 or more in at least 2 runs
Numbers stand for hits; . = inactive; / = no result shown.

SMILES | CDC25B-CDK2 inh | TAR Tat displ
COc1cc(-c2nc(-c3ccccc3)c(-c3cccs3)[nH]2)cc(OC)c1O | . | /
O=C1CCCc2oc3c(cc(NS(=O)(=O)c4cccc([N+](=O)[O-])c4)c4ccccc43)c21 | . | /
Cc1sc2ncn(CC(=O)N3CCN(C)CC3)c(=O)c2c1S(=O)(=O)N1CCCCC1 | . | /
CCOc1ccc2ncc(S(=O)(=O)c3ccccc3)c(N3CCCCC3)c2c1 | . | .
CCc1ccc(-c2nc(-c3ccncc3)no2)cc1 | . | .
O=C1CC(c2ccco2)Cc2[nH]c(=O)c(-c3nc(-c4ccccc4)cs3)cc21 (stereo unspecified) | 17 | .
O=c1cc(-c2ccccc2)oc2c(O)c(O)ccc12 | . | 19
Cc1csc2nc(-c3ccc(NS(=O)(=O)c4cccnc4)cc3)cn12 | / | .
COc1ccccc1C1CC(=O)N2CN(Cc3ccco3)CSC2=C1C#N (stereo unspecified) | . | .
CN(C(=O)CSc1nc(-c2ccccc2)nc2cc(=O)[nH]n12)c1ccccc1 | / | .
CC(=O)Nc1nc(C)c(-c2csc(NCc3ccccc3)n2)s1 | 6.8 | /
CC1(C)CC2(CCCN(Cc3nc4c(c(=O)[nH]3)C3(CCCCC3)Cc3ccccc3-4)C2)CCO1 (stereo unspecified) | . | .
O=C1Nc2cc(Cl)ccc2SC2CCCCC2O1 (stereo unspecified) | 20 | /
O=C(Cc1ccccc1)Nc1nn2c(-c3ccccc3)nnc2s1 | . | .
CCCc1[nH]nc2c1C(c1ccc(O)c(OCC)c1)C(C#N)=C(N)O2 (stereo unspecified) | . | .
COC(=O)c1cc(NC(=O)CCCC(=O)O)cc(C(=O)OC)c1 | . | /
COc1ccc(CN2CSC3=C(C#N)C(c4ccc(OC)cc4)CC(=O)N3C2)cc1 (stereo unspecified) | 6.3 | .
O=C(CSc1ncn(-c2ccccc2)n1)Nc1nc2c(s1)CCCC2 | . | /
OC(COc1cccc2cccnc12)Cn1c2ccccc2c2ccccc21 (stereo unspecified) | . | .
CC(=O)N1c2ccc(S(=O)(=O)N3CCCC(C)C3)cc2CC1C (stereo unspecified) | / | .
O=C(Nc1ccc(Br)cc1)N1CCC(CN2CCc3ccccc3C2)CC1 | / | .
COc1ccc(C2CC(=O)N3CN(c4ccc(F)cc4)CSC3=C2C#N)c(OC)c1 (stereo unspecified) | 4.41 | .
CC1CCN(C(=O)CN2C(=O)CSc3cccn3-c3ccccc32)CC1 | / | .
Cc1sc2ncn(CC(=O)N3CCCCC3C)c(=O)c2c1S(=O)(=O)N1CCN(C)CC1 (stereo unspecified) | 16.5 | /
COCCn1c2c(c(=O)[nH]c1=O)C(c1ccc(SC)cc1)C1=C(N2)c2ccccc2C1=O (stereo unspecified) | . | .
SMILES | CDC25B-CDK2 inh | TAR Tat displ
COc1cc2ncc(S(=O)(=O)c3ccc(C)cc3)c(N3CCCC3)c2cc1OC | 9.6 | .
Cc1c(C(=O)O)sc2ncnc(Nc3ccc(C(C)C)cc3)c12 | / | .
Cc1nc2cc(NCc3ccco3)ccc2n1C | 16 | .
COc1ccc(Br)cc1C1CC(=O)N2CN(c3ccccc3F)CSC2=C1C#N (stereo unspecified) | . | .
Cc1oc2c(cc(O)c3ccccc32)c1C(=O)O | 8.56 | .
NC(=O)c1c(NC(=O)CCCSc2ccccc2)sc2c1CCC2 | / | .
COCCN1CCn2c(nc3cc(Cl)ccc32)C1 | . | .
CCOC(=O)C1CCCN(c2cc(NCCCC(=O)O)c3c4c(onc24)-c2ccccc2C3=O)C1 (stereo unspecified) | 10.6 | 20.7
CCCSc1nc2c(c(=O)[nH]1)C(c1ccc(Cl)cc1)C(C(=O)OCC)=C(C)N2 (stereo unspecified) | . | .
CC1CC(C)CN(C(=O)C2CCN(c3nc4ccccc4[nH]3)CC2)C1 (stereo unspecified) | . | .
COc1ccc(N2COc3cc4c(cc3C2)OCO4)cc1 | . | /
CN1CCN(c2cc(Nc3ccc4c(c3)OCO4)c3c4c(onc24)-c2ccccc2C3=O)CC1 | 10 | .
O=[N+]([O-])c1ccc(/C=C/C2Oc3ccccc3C3CC(c4cccs4)=NN23)o1 (stereo unspecified) | . | 13
COCC(C)OC(=O)c1c(-c2ccccc2)c(-c2ccccc2)n[nH]c1=O (stereo unspecified) | . | .
Cc1ccsc1CCN1CSC2=C(C#N)C(c3ccc(Cl)cc3)CC(=O)N2C1 (stereo unspecified) | 3.2 | .
CCOC(=O)c1ccc(N2CSC3=C(C#N)C(c4cccs4)CC(=O)N3C2)cc1 (stereo unspecified) | 7.1 | .
CCCCN(C)CCNS(=O)(=O)c1cc(Br)cc2c1N(C(=O)CC)CC2 | . | /
O=C(CCS(=O)(=O)c1cc2c3c(c1)CCN3C(=O)CC2)N1CCc2ccccc21 | / | .
Cc1sc2ncn(CC(=O)N3CCCC3)c(=O)c2c1S(=O)(=O)N1CCCCC1 | . | /
CN(C)c1ccc(NC(=O)CCCC(=O)O)cc1 | . | .
Cc1oc(C(C)(C)C)cc1C(=O)/C(C#N)=C/Nc1ccccc1 | . | /
Cc1ccc(/C(O)=C2/C(=O)C(=O)N(CC3CCCO3)C23C(=O)N(C)c2ccccc23)cc1F (stereo unspecified) | . | 16.2
COc1ccc(C2CC(=O)N3CN(C4CCCCC4)CSC3=C2C#N)c(OC)c1 (stereo unspecified) | . | .
COc1ccc(-c2cc3c4c(C)n(C)c(C)c4c(C)nn3c2)cc1 | . | 11.1
CCC1=NN(c2ccccc2)C(=O)C1 | 10.1 | .
SMILES | CDC25B-CDK2 inh | TAR Tat displ
Oc1ccccc1-c1nc(-c2cccs2)c(-c2cccs2)[nH]1 | 18 | .
COc1ccc2nc(SCC(=O)Nc3nc4ccc(OC)cc4s3)[nH]c2c1 | . | .
CCOC(=O)c1sc(NC(=O)C(CC)Sc2nnc3c4ccccc4n(CC)c3n2)nc1C (stereo unspecified) | . | .
CNC(=O)C1CCN(S(=O)(=O)c2c(C)noc2/C=C/c2cccs2)CC1 | / | .
Cc1ccc(O)c(C(=O)c2cnc3cc(-c4ccccc4)nn3c2)c1 | . | .
CN1CCc2c(n(CC(O)CN3C(=O)c4ccccc4S3(=O)=O)c3ccccc23)C1=O (stereo unspecified) | 19.4 | .
Cc1ccc(C2CC(C(F)(F)F)n3nc(C(=O)NC(C)C)cc3N2)cc1 (stereo unspecified) | . | .
COCCCNc1ncnc2scc(-c3ccc(F)cc3)c12 | / | .
O=C1CC(c2ccc(-c3ccccc3)cc2)c2cc3c(cc2N1)OCCO3 (stereo unspecified) | . | .
CCSc1ncc2c(=O)n(CC(=O)NCc3ccc4c(c3)OCO4)cnc2n1 | / | 12.8
Cc1cc(C)cc(NC(=O)CSc2nc(-c3ccccc3)nc3cc(=O)[nH]n23)c1 | / | .
CCC(C)N1C(=O)C2C(C(=O)Nc3cccc(OC)c3)C3C=CC2(O3)C1C(=O)NC1CCCCC1C (stereo unspecified) | . | .
N#CC1=C2SCN(Cc3ccccc3)CN2C(=O)CC1c1ccc(Br)cc1 (stereo unspecified) | . | .
CCOC(=O)c1c(N)sc(C)c1C | . | .
Cc1ncc(-c2ccc(C)c(S(=O)(=O)NCc3ccc(Cl)cc3)c2)o1 | / | .
O=c1cc(CSc2nc3ccccc3s2)[nH]c2[nH]n(-c3ccccc3)c(=O)c12 | . | 6.2
COc1ccccc1/C=C/c1nc(C#N)c(N2CCCCC2)o1 | . | .
Cn1cccc1CNCc1ccc(F)cc1 | . | .
c1ccc2c(OCCCOc3cccc4cccnc34)cccc2c1 | 6.17 | /
CCC1Sc2ccc(S(=O)(=O)CCC(=O)NCc3ccccn3)cc2NC1=O (stereo unspecified) | / | .
NC(N)=NS(=O)(=O)c1ccc(N/C=C\C(=O)c2ccc3ccccc3c2)cc1 | 18 | /
COc1ccc(Oc2ccc([N+](=O)[O-])cc2-c2nc(-c3ccccn3)no2)cc1 | . | /
COc1ccc(-c2cc3c4c(C)n(Cc5ccc6c(c5)OCO6)c(C)c4c(C)nn3c2)cc1 | . | .
CCS(=O)(=O)c1nc(S(=O)(=O)c2ccc(Cl)cc2)c(NCCCOC)s1 | . | .
CCOC(=O)c1c(NC(=O)c2cc(=O)c3cc(Cl)ccc3o2)sc2c1CCC2 | . | .
O=S(=O)(Nc1ccc(-c2cc3cc(F)ccc3[nH]2)cc1)c1cnc[nH]1 | / | .
N#CC1=C2SCN(Cc3ccco3)CN2C(=O)CC1c1cccs1 (stereo unspecified) | . | .

Compound activity deposited in PubChem by Center for Chemical Genomics, University of Michigan.
